Each structure is given as a SMILES string. About 83,000 compounds went through this panel and 20% of them were active in at least one assay; those are over-represented in the sample as a whole.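 A percent growth of 40 corresponds to 60% growth inhibition; 0 means no net growth; -100 means all cells died. Active threshold: below 10.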 A number with no mark means an inactive call. The source made the active and inactive calls.

Among the data in PubChem BioAssay (NCI) are growth values, retold here.

Test in all cases: NCI-60 one-dose screen, 48 h (100 = growth as untreated, 0 = no growth, -100 = all killed)
What all share (details): 10 µM unless noted

Experiment [1] relates to EKVX NSCLC.
Experiment [2] has as its system SN12C renal.
Experiment [3] relates to UO-31 renal.
Experiment [4] deals with TK-10 renal.
The test system of experiment [5] is CAKI-1 renal.
Experiment [6] deals with A498 renal.
The test system of experiment [7] is MOLT-4 leukemia.
Experiment [8] deals with SR leukemia.
In experiment [9] the test system is RPMI-8226 leukemia.
Experiment [10] relates to OVCAR-8 ovarian.
Experiment [11] relates to OVCAR-5 ovarian.
Experiment [12] deals with OVCAR-4 ovarian.
Experiment [13] concerns SK-OV-3 ovarian.
For experiment [14], the system named is IGROV1 ovarian.
Experiment [15] has as its system OVCAR-3 ovarian.
The subject of experiment [16] is NCI/ADR-RES ovarian.
Experiment [17] deals with ACHN renal.
In experiment [18] the test system is CCRF-CEM leukemia.

In the case of `c1cc(OCCN2CCCCC2)cc(-c2n[nH]c3ccc(-c4ncn[nH]4)cc23)c1`, the growth was 76.7% in experiment [1]; 68.2% in experiment [2]; 25.1% in [3]; 74.5% in experiment [4]; 26.6% in [5]; 71% in experiment [6]. Also, the growth in [7] is 27%; in [8] it was 7.19% (active); in [9], 58.4%; in experiment [10] it was 72.2%; in [11], 56.5%; in experiment [12] it was 62.7%. Also, the growth in [13] is 31.8%; in [14], 30.9%; in experiment [15] it was 69%; in experiment [16], 89.7%.

As to `Cc1cc([C@@H](C)Nc2ccccc2C(=O)O)c2nc(N3CCOCC3)cc(=O)n2c1`, the growth in [1] is 61.7%; in experiment [2], 44.1%; in experiment [3], 15.7%; in experiment [4], 42.6%; in experiment [17], 46.3%; in experiment [5] it was 18.9%. The growth in [18] is 23.5%; in experiment [7], 20.6%; in experiment [8], 25%; in [9], 71.8%; in experiment [10], 45.6%; in experiment [11], 51.8%. For the same molecule, the growth in [12] is 77.3%; in [13] it was -13.2% (active); in experiment [14], -4.69% (active); in experiment [15], 31.1%; in experiment [16], 58.1%.

On to `COc1cccc(NC(=O)Nc2ccc(Nc3ncnc4sc5c(c34)CCN(C(=O)CCl)C5)cc2)c1`, for which the growth in experiment [1] was 109%; in experiment [2], 96.3%; in experiment [3], 66.6%; in experiment [4], 122%; in [17], 88.7%; in [5], 94.2%. Moreover, the growth was 88.4% in experiment [18]; 92.8% in [7]; 77.8% in [8]; 93.3% in experiment [9]; 84.4% in [10]; 103% in experiment [11]. Further, the growth in [12] was 126%; in experiment [13] it was 93.8%; in experiment [14], 82.6%; in experiment [15], 104%; in experiment [16], 102%.

As for `CCN(CC)CCNC(=O)c1c(C)[nH]c(/C=C2\C(=O)Nc3ccc(F)cc32)c1C`, the growth in experiment [1] is 17.8%; in experiment [2], 26%; in experiment [3] it was 7.88% (active); in [4], 27.1%; in experiment [5], 17.5%; in [6] it was 47.4%. Also, the growth in experiment [18] is 7.54% (active); in experiment [7] it was 17%; in [8] it was -9.44% (active); in experiment [9] it was -10.3% (active); in [10], 1.47% (active); in experiment [11] it was 35%. Moreover, the growth in experiment [12] is 23.9%; in [13] it was 26.9%; in experiment [14], 24.6%; in [15], 67.9%; in experiment [16], 18.4%.

Take `C=CC(=O)Nc1cccc(Nc2nc(Nc3ccc(N4CCN(C(C)=O)CC4)cc3OC)ncc2C(F)(F)F)c1`: the growth in experiment [1] was 1.17% (active); in experiment [2], 20.7%; in experiment [3] it was -18.3% (active); in experiment [4], -24.6% (active); in [5], -13.1% (active); in [6], -47.1% (active). Moreover, the growth is 19.2% in [18]; 12.6% in experiment [7]; 1.68% (active) in experiment [8]; 18.9% in experiment [10]; 13.4% in [11]; 10.5% in experiment [12]. The growth in experiment [13] was -18% (active); in experiment [14], -29.9% (active); in experiment [15], 19.5%; in [16], 21.3%.

In the case of `CN1CCC(COc2cnc(-c3cccc(Cn4nc(-c5cccc(C#N)c5)ccc4=O)c3)nc2)CC1`, the growth was 58.6% in experiment [1]; 82.2% in [2]; 77.8% in experiment [3]; 74.4% in experiment [17]; 79% in [5]; 95.1% in [6]. Moreover, the growth in experiment [18] is 34.7%; in [7] it was 55.2%; in experiment [8], -9.84% (active); in [9], 50.8%; in [10], 59.9%; in experiment [11], 78.9%. Moreover, the growth was 75.4% in [12], 70.3% in experiment [13], 73.3% in experiment [14] and 81.7% in experiment [15].

Take `S=C(NCc1ccc2c(c1)OCO2)N1CCN(c2ncnc3c2oc2ccccc23)CC1`: the growth in experiment [1] was 38.8%; in experiment [2] it was 50.8%; in experiment [3], 11.9%; in experiment [4] it was -3% (active); in [17], 19.6%; in [5], 28%. The growth in [18] is 22.5%; in experiment [7], 5.79% (active); in experiment [8] it was 14.8%; in [9], 21.3%; in [10], 24.8%; in experiment [11], 62.1%. In addition, the growth in experiment [12] is 14.1%; in experiment [13], 35.6%; in experiment [14] it was 33.4%; in experiment [15], 30.9%; in [16] it was 28.3%.

Regarding `Cn1cc(-c2ncnc3ccc(-c4cnc(Cl)c(NS(C)(=O)=O)c4)cc23)c2ccccc21`, the growth in [1] was 11.7%; in experiment [2] it was 21.7%; in experiment [3] it was -5.34% (active); in [4], -1.34% (active); in [5] it was 10.6%; in experiment [6] it was -42.7% (active). Also, the growth in experiment [18] was 23.9%; in experiment [7], 7.73% (active); in [8], 15.9%; in experiment [9], 14.5%; in experiment [10], 31%; in [11], 12.8%. For the same molecule, the growth in experiment [12] is 15.4%; in experiment [13], -18.1% (active); in experiment [14] it was -24.3% (active); in [15] it was 21.1%; in experiment [16], 20.6%.

Regarding `COc1ccc(COc2cc3oc(=O)c4cc(C(C)O)ccc4c3cc2OC)cc1` (stereo not given), the growth is 68.9% in [1]; 68.5% in [2]; 64.5% in [3]; 73.5% in experiment [4]; 48.4% in experiment [17]; 55.9% in [5]. Further, the growth was 77.1% in experiment [18]; 54.5% in experiment [7]; 18.6% in experiment [8]; 68% in experiment [9]; 25% in [10]; 86% in experiment [11]. Also, the growth in [12] was 53.8%; in experiment [13], 40.5%; in [14], 57.6%; in experiment [15] it was 58.6%; in [16], 56.1%.
